Test results taken from PubChem BioAssay AID504329 (Southern Research Specialized Biocontainment Screening …, 2011).
Screen size: about 340,000 compounds; about 1,000 (0.29%) were called active. Cut-off read from the data, not from the text of the source: inconclusive = inhibition above about 27% without an active follow-up result; inactive = below that. Not all results are given here. Results with a measured potency or affinity are listed apart.

Assay: NS1A inhibition, H1N1 influenza, cell based functional assay (AID 504329)
Details: percent inhibition, at 12.5 µM, stronger effect = higher value

SMILES | inhibition
COc1ccc(CN(C)CC(=O)Nc2sc3c(c2C#N)CCC3)c(OC)c1 | -1.01% (inactive)
CCc1ccc(NSc2ccccc2[N+](=O)[O-])cc1 | 28.4% (inactive)
O=[N+]([O-])c1nn(-c2ccccc2)[n+]([O-])c1N1CCN(c2ccccc2F)CC1 | 2.62% (inactive)
CC(=O)c1ccc(NC(=S)Nc2ccc(Br)c(Cl)c2)cc1 | -4.9% (inactive)
CC(=O)N(C)c1ccc(N=C2C(=O)Nc3ccccc32)cc1 | 3.21% (inactive)
Cc1ccc(N=C2C(=O)Nc3ccccc32)cc1 | -4.95% (inactive)
C=CCn1c(SCC(=O)N(C)C)nc2cc(C(=O)O)ccc2c1=O | -7.19% (inactive)
C=CCn1c(Sc2ccccc2)nc2c1c(=O)[nH]c(=O)n2C | -6.06% (inactive)
COc1ccc([C@H]2CC(=O)C=C(c3ccc(O)cc3)C2)cc1OC | -4.89% (inactive)
CN(C)c1ccc(/C=N/N2C(=O)c3ccccc3C2=O)cc1 | -9.49% (inactive)
CN(C)c1ccc(C(=O)NN2C(=O)c3ccccc3C2=O)cc1 | -1.57% (inactive)
CCc1ccc(-c2cc(C)no2)cc1S(=O)(=O)Nc1cc(C)on1 | 1.29% (inactive)
Cc1ccccc1-c1nc(CS(=O)CC(=O)NCCN2CCOCC2)c(C)o1 (centres undefined) | -1.58% (inactive)
Nc1ccccc1N=Nc1ccccc1N | 18.4% (inactive)
CC(C)(C)C1=CC(O)(c2ccccc2)C=C(C(C)(C)C)C1=O | -2.37% (inactive)
COc1cccc(NC(=O)COC(=O)c2ccco2)c1 | 7.2% (inactive)
CCOc1cccc(CNCCCSc2ncccn2)c1 | 1.33% (inactive)
O=C(O)c1cccc2cccc(-c3c4ccc(=O)c(O)c-4oc4c(O)c(O)ccc34)c12 | 13% (inactive)
O=C1c2ccccc2C(=O)c2c1ccc(O)c2O | 17.2% (inactive)
Cc1ccc(OCCNC(=O)C2CC(=O)N(Cc3ccccc3)C2)cc1 (centres undefined) | 4.88% (inactive)
CC1CCN(S(=O)(=O)c2ccccc2[N+](=O)[O-])CC1 | 16.9% (inactive)
CC1CCN(CC(O)COc2ccc(-c3ccccc3)cc2)CC1 (centres undefined) | 19.9% (inactive)
CN1CCN(c2ccc(N)c(N3CCN(C)CC3)c2)CC1 | 17.9% (inactive)
Cc1nn(-c2cc(N3CCCCC3)ccc2N)c(=O)c2ccccc12 | 2.92% (inactive)

SMILES | inhibition
O=C(C[C@@H]1C/C=C\C[C@@H](Cc2ccc(F)cc2)C(=O)OCCNC1=O)NCCO | 0.47% (inactive)
O=C1Nc2ccc(Br)cc2C12OCCO2 | -14.6% (inactive)
CCOc1ccc(C(=O)NCc2ccc3c(c2)OCO3)cc1OCC | -1.8% (inactive)
O=C(COC(=O)c1ccc[nH]c1=O)NC1CCCCCCC1 | -1.92% (inactive)
Cc1ccc(/C=N/Nc2ccc3c(C(F)(F)F)cc(C(F)(F)F)nc3n2)cc1 | -11.1% (inactive)
N#CC(c1cccc(Cl)c1)c1ccc2c(C(F)(F)F)cc(C(F)(F)F)nc2n1 (centres undefined) | 20.9% (inactive)
FC(F)(F)c1cc(C(F)(F)F)c2ccc(Oc3ccccc3)nc2n1 | -1.17% (inactive)
N#CC(c1ccc(Cl)cc1)c1ccc2c(C(F)(F)F)cc(C(F)(F)F)nc2n1 (centres undefined) | 21.3% (inactive)
O=C(C1=C[C@H](c2ccc3c(c2)OCO3)C[C@H](OCCCCO)O1)N1CCOCC1 | -1.7% (inactive)
O=C(c1cc2cc(F)ccc2[nH]1)N1CCCC(Nc2ccc(F)cc2)C1 (centres undefined) | 9.28% (inactive)
CC(C)(C)c1ccc(S(=O)(=O)/N=C2\C=C(NS(=O)(=O)c3ccccc3)C(=O)c3ccccc32)cc1 | 11.3% (inactive)
CCc1ccc(S(=O)(=O)/N=C2\C=C(NS(=O)(=O)c3ccccc3)C(=O)c3ccccc32)cc1 | 11.2% (inactive)
CC(C)c1ccc(S(=O)(=O)/N=C2\C=C(NS(=O)(=O)c3ccccc3)C(=O)c3ccccc32)cc1 | 14.3% (inactive)
CCc1ccc(S(=O)(=O)/N=C2\C=C(Nc3ccc(C(=O)O)cc3)C(=O)c3ccccc32)cc1 | 25.1% (inactive)
Cc1ccc(S(=O)(=O)Nc2c(NC3CCCCC3)c3ccccc3oc2=O)c(C)c1 | 0.02% (inactive)
Cc1ccn(CCC(=O)N2CCCC(CCC(=O)N3CCN(c4ccccn4)CC3)C2)n1 (centres undefined) | -2.86% (inactive)
Cc1cc(C)c(NC(=O)CNC(=O)COC(=O)CNC(=O)c2ccc(Cl)cc2Cl)c(C)c1 | -0.98% (inactive)
CCOC(=O)N1CCC(NS(=O)(=O)c2cc(Br)cc3c2N(C(=O)CC)CC3)CC1 | 7.36% (inactive)
Cc1ccc(Nc2c(-c3ccccn3)nc3cc(C)ccn23)cc1 | 53% (inactive)
Cc1ccccc1Nc1c(-c2ccccn2)nc2c(C)cccn12 | -0.06% (inactive)
Cc1cccc(C)c1Nc1c(-c2ccccn2)nc2ccccn12 | 29.7% (inactive)
Cc1ccn2c(Nc3ccccc3)c(-c3ccccn3)nc2c1 | -0.92% (inactive)
CCOC(=O)CN(C(=O)c1snc(C(N)=O)c1N)C(C(=O)NC1CCCCC1)c1ccc(F)cc1 (centres undefined) | 1.16% (inactive)
COc1ccc(C(=O)N/C(=C\c2cn(C)c3ccccc23)C(=O)NCCCn2ccnc2)cc1OC | 4.02% (inactive)

SMILES | inhibition
O=C(NCCc1ccc(Cl)cc1)C(=O)c1c[nH]c2ccccc12 | -31.4% (inactive)
O=C(Nc1ccc(N2CCOCC2)cc1)C1CCCCN1S(=O)(=O)c1ccccc1 (centres undefined) | -25.6% (inactive)
c1ccc(CN2CCNCC2)nc1 | 2.99% (inactive)
c1cc(CNCCN2CCNCC2)ccn1 | -2.65% (inactive)
CN(CCCNC(=O)CCC(=O)N1CCOc2ccc(Cl)cc21)Cc1ccccc1 | 3.8% (inactive)
O=C(CN1C(=O)NC2(CCc3ccccc32)C1=O)c1cccs1 (centres undefined) | -5.04% (inactive)
COc1ccc(CCN=Cc2ccccc2O)cc1OC | -18.6% (inactive)
COc1ccccc1/C=N/Nc1nc(C)cc(C)n1 | -18.3% (inactive)
COc1ccc(/C=N/Nc2nnc(Cc3ccc(OC)c(OC)c3)c(=O)[nH]2)cc1OC | -2.26% (inactive)
COc1ccc(Cc2nnc(SC)[nH]c2=O)cc1OC | -0.91% (inactive)
COc1ccc(Cc2nc3ccccc3n2CC(=O)N/N=C/c2ccc(C)cc2O)cc1OC | 1.09% (inactive)
CCc1ccc2[nH]c3nc(N/N=C/c4ccc(O)cc4O)nnc3c2c1 | 1.89% (inactive)
COc1ccc(Cc2nccc3cc(OC)c(OC)cc23)cc1OC | 0.89% (inactive)
COc1ccc(/C=N/Nc2nnc(Cc3ccc(OC)c(OC)c3)c(=O)[nH]2)cc1 | 12.1% (inactive)
COc1ccc(NC2c3ccccc3C(=O)N2c2ccccn2)cc1Cl (centres undefined) | 25% (inactive)
Cn1c(=O)c(=O)n(C)c2cc(S(=O)(=O)NCc3ccc(Cl)cc3)ccc21 | -12% (inactive)
O=C(CSc1ccccc1)NNC(=O)c1ccncc1 | -1.89% (inactive)
CC(C)CC(=O)Nc1nnc(S(=O)(=O)Nc2ccccc2)s1 | 0.61% (inactive)
CCCCn1c(=O)[nH]c(=O)c2c1nc(-c1ccccc1OC(F)F)n2C | -2.54% (inactive)
Cc1ccc(NCC(=O)N/N=C/c2cccn2C)cc1 | 1.43% (inactive)
Cc1cc(N2CCN(CC(O)C(F)(F)F)CC2)c2ccccc2n1 (centres undefined) | 15.7% (inactive)
CCC(CO)Oc1cc(NCc2cccc(C(F)(F)F)c2)c2ncn(C(C)C)c2c1 (centres undefined) | -6.24% (inactive)
COCCN(CC1CCCN(C2Cc3ccccc3C2)C1)C(=O)CCC(C)=O (centres undefined) | -22.6% (inactive)
CN(CC(=O)Nc1ccc(Cl)cc1F)C1=NS(=O)(=O)c2ccccc21 | 5.4% (inactive)

SMILES | inhibition
COc1ccc(S(=O)(=O)Nc2ccc(NC(C)=O)cc2)cc1[N+](=O)[O-] | 9.65% (inactive)
Clc1ccc(CNc2ccc(N3CCN(Cc4ccccc4)CC3)cc2)cc1 | 20.5% (inactive)
CCOc1c(Cl)cc(CNc2ccc(N3CCCC3)cc2)cc1OC | 15.9% (inactive)
COc1cc(CNc2ccc(N3CCCC3)cc2)cc(Cl)c1OC | 21.3% (inactive)
CCOc1ccc(CNc2ccc(N3CCCC3)cc2)cc1 | 21.7% (inactive)
COc1ccc(C(=O)Nc2ccc(N3CCN(C(=O)C(C)C)CC3)cc2)cc1[N+](=O)[O-] | -5.48% (inactive)
CCOC(=O)C1CCCN(CCC(=O)Nc2ccc(F)c(F)c2)C1 (centres undefined) | -6.65% (inactive)
c1ccc(CSC2=NCCCN2)cc1 | 5.1% (inactive)
Cc1ccc(NC(=O)CSc2nc3ccccc3c(=O)n2CCCC(=O)N2CCCC2)cc1 | -0.44% (inactive)
CC1=NN(c2cccc(F)c2)C(=O)/C1=C/c1ccc(N(C)C)cc1 | 15.2% (inactive)
CCN(CC)c1ccc(/C=C2/C(=O)ON=C2C)cc1 | 22.3% (inactive)
COc1ccc(NC(=O)CN(C)CC(=O)NCCc2ccc(F)cc2)cc1 | -13.6% (inactive)
COCCN(Cc1cc2cccc(C)c2n2nnnc12)C(=O)C(F)(F)F | -4.57% (inactive)
CN(CCc1cn[nH]c1)Cc1nc(Cc2ccccc2)no1 | 3.23% (inactive)
COc1ccc(CN2CCN(C)CC2)cc1OCc1ccccc1 | 0.12% (inactive)
COc1cc(OC)cc(C(=O)Oc2c(CN3CCOCC3)cc(Cl)c3cccnc23)c1 | -7.03% (inactive)
COc1ccc(C(=O)Oc2c(CN3CCOCC3)cc(Cl)c3cccnc23)cc1 | 6.29% (inactive)
Oc1c(CN2CCOCC2)cc(-c2ccccc2)cc1CN1CCOCC1 | 9.91% (inactive)
O=C(Oc1c(CN2CCOCC2)cc(Cl)c2cccnc12)c1ccccc1Cl | 13.5% (inactive)
Oc1c(CN2CCOCC2)cc(CN2CCOCC2)cc1CN1CCOCC1 | -23.8% (inactive)
CN1CCN(Cc2ccc(OCc3ccccc3)cc2)CC1 | -2.13% (inactive)
O=C(Oc1c(CN2CCOCC2)cc(Cl)c2cccnc12)c1ccccc1 | -7.41% (inactive)
